What all share (experiment): DAPPL (digital affinity profiling via proximity ligation, sequencing); 10 mM Tris-HCl pH 7.5, 50 mM NaCl, 1 mM DTT, 4% glycerol, room temperature, 30 min; GST-TFs on glutathione beads, 16-mer random dsDNA library, 0.1% formaldehyde crosslink after washing; high values mean tight binding
What all share (settings): protein: recombinant; tags: N-terminal GST; dsDNA, one strand shown

The target of one test is T1, GABPA (Homo sapiens, UniProt Q06546 1-454).
T1 sequence: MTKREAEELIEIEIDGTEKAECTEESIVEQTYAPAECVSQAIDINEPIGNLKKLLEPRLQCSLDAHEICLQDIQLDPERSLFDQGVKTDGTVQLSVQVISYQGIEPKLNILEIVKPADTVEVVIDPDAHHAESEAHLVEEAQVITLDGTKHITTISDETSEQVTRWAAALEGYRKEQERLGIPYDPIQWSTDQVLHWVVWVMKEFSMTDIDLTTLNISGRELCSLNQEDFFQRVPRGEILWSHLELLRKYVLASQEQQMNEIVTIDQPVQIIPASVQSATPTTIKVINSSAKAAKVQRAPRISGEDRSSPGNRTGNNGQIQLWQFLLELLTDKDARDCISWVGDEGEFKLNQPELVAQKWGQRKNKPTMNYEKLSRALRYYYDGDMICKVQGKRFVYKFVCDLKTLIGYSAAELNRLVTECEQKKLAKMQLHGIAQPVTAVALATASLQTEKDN
Put shortly: (§1)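 A tag-only sample was pooled with DNA-barcoded human transcription factors that had been expressed in yeast as GST fusions and captured on glutathione beads. The pools were incubated for 30 min at room temperature with 200 nmole of a random double-stranded 16-mer DNA library in Tris/NaCl/DTT/glycerol buffer, then washed, crosslinked with 0.1% formaldehyde, proximity-ligated (BsaI/T4 ligase, 1 h, 37 °C), PCR-amplified and sequenced on an Illumina NextSeq500. Binding signal is each hexamer's read frequency for a factor divided by its frequency for the tag-only sample.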

Another test addresses ELF1 (Homo sapiens, UniProt P32519 1-619). Put shortly: as §1
The next test has as its target SPIB (Homo sapiens, UniProt Q01892 1-262). The procedure, abridged: as §1
A further test deals with T2, ELK3 (Homo sapiens, UniProt P41970 1-407).
T2 sequence: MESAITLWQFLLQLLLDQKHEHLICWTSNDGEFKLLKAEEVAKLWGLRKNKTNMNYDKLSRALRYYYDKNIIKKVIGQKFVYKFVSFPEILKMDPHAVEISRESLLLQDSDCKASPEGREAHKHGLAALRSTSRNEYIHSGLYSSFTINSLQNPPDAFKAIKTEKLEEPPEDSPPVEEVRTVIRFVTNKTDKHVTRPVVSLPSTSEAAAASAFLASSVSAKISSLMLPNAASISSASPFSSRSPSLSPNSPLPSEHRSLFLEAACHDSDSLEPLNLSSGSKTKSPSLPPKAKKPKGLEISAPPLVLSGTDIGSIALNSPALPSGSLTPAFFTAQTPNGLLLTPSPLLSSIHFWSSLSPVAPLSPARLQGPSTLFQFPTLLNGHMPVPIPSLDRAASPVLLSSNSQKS
Put shortly:
as §1

In another test the target is T3, SPIC (Homo sapiens, UniProt Q8N5J4 1-248).
T3 sequence: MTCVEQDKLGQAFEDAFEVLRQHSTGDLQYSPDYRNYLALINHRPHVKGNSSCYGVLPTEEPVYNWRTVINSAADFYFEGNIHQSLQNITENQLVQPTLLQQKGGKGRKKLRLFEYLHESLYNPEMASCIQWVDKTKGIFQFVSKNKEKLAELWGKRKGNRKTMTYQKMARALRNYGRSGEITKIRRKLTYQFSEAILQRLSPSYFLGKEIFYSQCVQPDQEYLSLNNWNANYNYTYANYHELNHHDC
Put shortly: as §1

Another test deals with ETV1 (Homo sapiens, UniProt P50549 1-477). Put shortly: as §1
Sequence of ETV1 (P50549 whole entry): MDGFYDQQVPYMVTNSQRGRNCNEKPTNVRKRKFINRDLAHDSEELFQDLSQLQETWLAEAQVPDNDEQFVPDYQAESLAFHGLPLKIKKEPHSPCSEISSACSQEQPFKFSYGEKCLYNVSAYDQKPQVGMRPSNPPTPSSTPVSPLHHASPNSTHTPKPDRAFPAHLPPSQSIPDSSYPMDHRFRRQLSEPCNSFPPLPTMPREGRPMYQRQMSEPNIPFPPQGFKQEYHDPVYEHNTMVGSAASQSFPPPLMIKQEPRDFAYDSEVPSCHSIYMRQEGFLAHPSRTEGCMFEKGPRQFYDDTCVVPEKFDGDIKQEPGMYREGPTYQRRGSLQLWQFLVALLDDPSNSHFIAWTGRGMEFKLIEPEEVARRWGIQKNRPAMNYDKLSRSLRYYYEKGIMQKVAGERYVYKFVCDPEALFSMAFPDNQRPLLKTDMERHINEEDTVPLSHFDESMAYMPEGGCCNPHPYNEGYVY
The target of another test is T4, ERF (Homo sapiens, UniProt P50548 1-548).
T4 sequence: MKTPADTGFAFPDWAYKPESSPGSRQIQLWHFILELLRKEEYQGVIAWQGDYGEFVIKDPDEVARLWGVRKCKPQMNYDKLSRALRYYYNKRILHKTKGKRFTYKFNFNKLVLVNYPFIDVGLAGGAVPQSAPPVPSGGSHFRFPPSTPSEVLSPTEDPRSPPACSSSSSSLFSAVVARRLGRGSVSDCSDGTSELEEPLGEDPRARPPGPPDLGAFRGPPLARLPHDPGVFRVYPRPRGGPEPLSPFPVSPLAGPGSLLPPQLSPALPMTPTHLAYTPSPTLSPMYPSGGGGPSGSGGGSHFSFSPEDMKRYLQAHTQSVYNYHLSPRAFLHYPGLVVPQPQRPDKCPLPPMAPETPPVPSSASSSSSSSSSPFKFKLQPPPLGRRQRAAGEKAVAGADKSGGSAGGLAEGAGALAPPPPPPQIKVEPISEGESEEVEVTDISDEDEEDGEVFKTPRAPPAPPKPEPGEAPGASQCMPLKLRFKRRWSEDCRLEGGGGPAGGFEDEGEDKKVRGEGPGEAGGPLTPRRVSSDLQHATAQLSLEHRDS
Put shortly: as §1

Another test concerns the target T5, ETV3L (Homo sapiens, UniProt Q6ZN32 1-361).
T5 sequence: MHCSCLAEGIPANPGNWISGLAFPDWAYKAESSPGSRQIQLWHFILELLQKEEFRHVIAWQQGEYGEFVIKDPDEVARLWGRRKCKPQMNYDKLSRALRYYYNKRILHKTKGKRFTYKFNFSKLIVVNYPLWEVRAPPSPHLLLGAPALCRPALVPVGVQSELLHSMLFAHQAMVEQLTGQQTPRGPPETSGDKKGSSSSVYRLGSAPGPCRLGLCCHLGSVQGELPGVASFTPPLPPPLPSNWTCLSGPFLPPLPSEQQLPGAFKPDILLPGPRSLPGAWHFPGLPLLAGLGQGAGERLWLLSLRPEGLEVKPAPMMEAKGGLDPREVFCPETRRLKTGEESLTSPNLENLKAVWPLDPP
The procedure, abridged:
as §1

Another test addresses T6, ETS2 (Homo sapiens, UniProt P15036 1-469).
T6 sequence: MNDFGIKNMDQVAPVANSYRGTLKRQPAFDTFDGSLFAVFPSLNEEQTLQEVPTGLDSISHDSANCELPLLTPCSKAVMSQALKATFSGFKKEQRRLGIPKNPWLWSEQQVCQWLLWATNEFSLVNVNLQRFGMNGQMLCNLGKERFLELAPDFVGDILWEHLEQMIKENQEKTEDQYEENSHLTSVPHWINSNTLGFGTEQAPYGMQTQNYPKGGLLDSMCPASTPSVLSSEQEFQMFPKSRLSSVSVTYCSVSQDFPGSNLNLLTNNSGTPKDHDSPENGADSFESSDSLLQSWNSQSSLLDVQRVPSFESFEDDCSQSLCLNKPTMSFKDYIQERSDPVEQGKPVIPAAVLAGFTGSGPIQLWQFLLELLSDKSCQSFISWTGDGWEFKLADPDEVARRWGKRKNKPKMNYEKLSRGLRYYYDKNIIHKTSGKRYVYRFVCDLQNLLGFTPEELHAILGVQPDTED
Put shortly:
as §1

The target of another test is T7, SPDEF (Homo sapiens, UniProt O95238 1-335).
T7 sequence: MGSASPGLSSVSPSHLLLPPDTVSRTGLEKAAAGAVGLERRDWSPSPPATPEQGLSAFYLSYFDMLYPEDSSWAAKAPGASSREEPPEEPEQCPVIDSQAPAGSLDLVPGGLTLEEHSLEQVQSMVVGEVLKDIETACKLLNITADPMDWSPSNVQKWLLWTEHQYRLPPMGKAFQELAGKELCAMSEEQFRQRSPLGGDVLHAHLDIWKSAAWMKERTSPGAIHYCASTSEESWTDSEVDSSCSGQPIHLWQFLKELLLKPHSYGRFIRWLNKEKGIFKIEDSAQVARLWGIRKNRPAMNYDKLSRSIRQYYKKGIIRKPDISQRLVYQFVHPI
Put shortly: as §1

Another test has as its target T8, ETV3 (Homo sapiens, UniProt P41162-2 1-143).
T8 sequence: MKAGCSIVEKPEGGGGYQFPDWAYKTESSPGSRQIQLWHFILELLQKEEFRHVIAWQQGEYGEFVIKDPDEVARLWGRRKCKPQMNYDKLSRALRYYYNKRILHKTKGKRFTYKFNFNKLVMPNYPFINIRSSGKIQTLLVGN
The procedure, abridged:
as §1

Another test addresses ETV6 (Homo sapiens, UniProt P41212 1-452). The procedure, abridged:
as §1

Sequence of SPIB (Q01892 whole entry): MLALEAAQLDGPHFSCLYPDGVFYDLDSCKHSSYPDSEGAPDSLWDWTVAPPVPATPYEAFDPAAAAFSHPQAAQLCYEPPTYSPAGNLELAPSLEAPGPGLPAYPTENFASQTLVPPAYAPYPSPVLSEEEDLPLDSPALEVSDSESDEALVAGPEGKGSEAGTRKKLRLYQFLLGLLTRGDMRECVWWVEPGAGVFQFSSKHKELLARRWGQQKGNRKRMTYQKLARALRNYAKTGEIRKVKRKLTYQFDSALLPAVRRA
Sequence of ETV6 (P41212 whole entry): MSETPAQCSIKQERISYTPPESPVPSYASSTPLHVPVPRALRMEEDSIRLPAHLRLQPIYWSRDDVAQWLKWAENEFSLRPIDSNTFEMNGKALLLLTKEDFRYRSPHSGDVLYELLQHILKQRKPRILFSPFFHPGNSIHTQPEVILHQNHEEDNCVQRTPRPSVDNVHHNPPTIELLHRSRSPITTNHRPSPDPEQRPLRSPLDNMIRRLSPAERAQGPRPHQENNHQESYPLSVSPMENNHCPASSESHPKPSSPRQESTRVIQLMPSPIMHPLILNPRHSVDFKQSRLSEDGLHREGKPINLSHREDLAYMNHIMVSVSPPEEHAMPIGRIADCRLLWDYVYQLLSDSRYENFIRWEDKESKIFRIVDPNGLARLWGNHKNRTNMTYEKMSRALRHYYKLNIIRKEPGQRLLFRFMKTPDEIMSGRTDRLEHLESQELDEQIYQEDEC
Sequence of ELF1 (P32519 whole entry): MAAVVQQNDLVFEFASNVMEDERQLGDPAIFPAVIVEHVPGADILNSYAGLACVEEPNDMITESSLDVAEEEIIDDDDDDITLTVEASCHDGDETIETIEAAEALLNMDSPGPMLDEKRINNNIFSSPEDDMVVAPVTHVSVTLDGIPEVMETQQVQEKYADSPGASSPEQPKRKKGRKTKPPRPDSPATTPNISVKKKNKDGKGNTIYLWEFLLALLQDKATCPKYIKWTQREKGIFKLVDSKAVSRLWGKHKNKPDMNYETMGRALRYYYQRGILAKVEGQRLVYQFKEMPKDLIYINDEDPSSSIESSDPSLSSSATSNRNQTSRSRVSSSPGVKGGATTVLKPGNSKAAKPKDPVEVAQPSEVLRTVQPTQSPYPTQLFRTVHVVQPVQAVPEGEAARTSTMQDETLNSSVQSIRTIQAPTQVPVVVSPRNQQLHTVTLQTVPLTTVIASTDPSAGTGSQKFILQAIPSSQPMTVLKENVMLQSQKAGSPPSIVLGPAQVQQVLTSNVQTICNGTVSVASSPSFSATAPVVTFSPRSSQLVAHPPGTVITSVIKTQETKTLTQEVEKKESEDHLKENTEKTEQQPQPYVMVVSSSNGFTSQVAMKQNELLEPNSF

For GATCAA, the binding signal with GABPA was 1.16 fold enrichment (6-mer frequency, TF over GST control); with ELF1, 1.04 fold enrichment (6-mer frequency, TF over GST control); with SPIB, 1.03 fold enrichment (6-mer frequency, TF over GST control); in the test with ELK3, 1.09 fold enrichment (6-mer frequency, TF over GST control); in the test with SPIC, 1.05 fold enrichment (6-mer frequency, TF over GST control); with ETV1 it was 1.04 fold enrichment (6-mer frequency, TF over GST control). The binding signal in the test with ERF was 1.02 fold enrichment (6-mer frequency, TF over GST control); in the test with ETV3L, 1.1 fold enrichment (6-mer frequency, TF over GST control); with ETS2, 1.04 fold enrichment (6-mer frequency, TF over GST control); with SPDEF, 1.05 fold enrichment (6-mer frequency, TF over GST control); with ETV3, 1.01 fold enrichment (6-mer frequency, TF over GST control); with ETV6, 1.07 fold enrichment (6-mer frequency, TF over GST control).
